39 compounds from PubChem BioAssay (NCI) can be followed below.

Structures are written as SMILES. About 83,000 compounds went through this panel and 20% of them were active in at least one assay; those are over-represented in the sample as a whole.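 Single-concentration screen, 48 h exposure, 96-well plates. Endpoint: percent growth. Below 10 = active.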 Unmarked numbers belong to inactive results. Active and inactive are the calls of the source.

The subject of one test is OVCAR-5 ovarian. The test is described as follows: NCI-60 one-dose screen, 48 h (100 = growth as untreated, 0 = no growth, -100 = all killed). Conditions: 10 µM unless noted.
In the case of `Cc1ccc2c(C3C(C#N)=C(N)Oc4cc5ccccc5cc43)cc(=O)oc2c1` (configuration not stated), the growth is 49.7%.
Turning to `Oc1ccc(Cl)cc1Sc1cc(Cl)ccc1O`, the growth is 100%.
Same read-out and setting: the result for `CCc1cccc(-c2ccccc2)c1` reads 104%.
`CC(C)Cn1cnc2c3ccccc3nc(NCn3nc(-c4cc(Cl)cc(Cl)c4Cl)oc3=S)c21`: the growth was 88.3%.
The same measure, in the same setting: in the case of `Clc1ccc2c(c1)nnn1c3ncccc3c(Br)c21` it was 101%.
The same measure, in the same setting: in the case of `Cc1ccc(-c2nc3c(N=Nc4ccc(S(N)(=O)=O)cc4)c(N)nn3c(N)c2C#N)cc1` it was 78.7%; in that of `O=C(C[n+]1ccccc1Cl)c1ccc2c(c1)CCCC2`, 102%; in that of `COc1ccc(C2CC(c3cc(Cl)c(C)cc3OC)=NN2c2ccc(S(N)(=O)=O)cc2)cc1OC` (configuration not stated), 70.6%.
Still for that read-out and setting: in the case of `CCN(CC)c1ccc(C2CC(c3cc(OC)c(OC)c(OC)c3)=NN2)cc1` (configuration not stated) it was 40.6%.
Turning to `COC(=O)CCCNS(=O)(=O)c1cc(C(=O)Nc2ccc(NC(=O)c3cc(S(=O)(=O)NCCCC(=O)OC)c(O)c(O)c3O)cc2)c(O)c(O)c1O`, the growth is 107%.
Consider `CC/C(=C(\CC)c1ccc(OCCN(CC)CC)cc1)c1ccc(OCCN(CC)CC)cc1`, for which the growth was 38.7%.
Same read-out and setting: in the case of `CC1=C2C(=C[C@@](C)(CO)[C@@H]2OC(=O)N(C)CCN(C)C(=O)OC(C)(C)C)C(=O)[C@](C)(O)C12CC2` it was 19.2%.
For the compound `CC(=O)N1N=C(CCC(=O)c2nc3ccc([N+](=O)[O-])cc3[nH]2)OC1c1ccc(O)cc1` (configuration not stated), the growth is 104%.
Same read-out and setting: in the case of `OCCOCC(F)(F)F` it was 96%.
As to `O=C(O)c1cn(C2CC2)c2cc(N3CCN(C(=O)CSc4nc(NS(=O)(=O)c5ccccc5)cc(=O)[nH]4)CC3)c(F)cc2c1=O`, the growth is 112%.
On the same count and under the same terms, the result for `c1coc(CSc2ncnc3nc[nH]c23)c1` reads 103%.
Same read-out and setting: in the case of `COC(OC)C1(c2ccccc2)NC(=O)NC1=O` (configuration not stated) it was 122%; in that of `COc1cccc(C2CC(c3cc(OC)c(OC)c(OC)c3)=NN2)c1` (configuration not stated), 98.8%.
On the same count and under the same terms, in the case of `COc1cc(C(=O)N2CCN(C(=O)c3cc(OC)c(OCc4ccccc4)cc3N)CC2)c(N)cc1OCc1ccccc1` it was 103%.
In the case of `COc1cc2c(cc1OCCCCC(=O)Nc1ccc(-c3nc4ccccc4s3)cc1)N=C[C@@H]1CCCN1C2=O`, the growth is 4.91% (active).
For `C=C1C(=O)O[C@H]2[C@H]1CC/C(COC(=O)c1cccc3ccccc13)=C\CC[C@@]1(C)O[C@@H]21`, the growth was -47.9% (active).
The same measure, in the same setting: the result for `COc1ccccc1S(=O)(=O)Nc1ccc2c3c(cc(-c4ccoc4)nc13)C(=O)N2C` reads 76.3%.
On to `CN1C(=O)C2(SCC(C(=O)NCC(=O)OC(C)(C)C)N2C(=O)C2CCCCC2)c2ccccc21` (configuration not stated), for which the growth is 104%.
Regarding `COc1ccc(/C=C/C(=O)c2ccc(-n3cc(CN4CCN(c5cc6c(cc5F)c(=O)c(C(=O)O)cn6C5CC5)CC4)nn3)cc2)cc1OC`, the growth was 72.3%.
On the same count and under the same terms, the result for `O=C(Nc1ccc(Cl)c(Cl)c1)Nc1ccc(Cl)c([N+](=O)[O-])c1` reads 11.9%; that for `Cc1cc[n+](CCCC[n+]2ccc(C)cc2)cc1`, 104%; that for `Cc1cn(C2CC(F)C(CO)O2)c(=O)[nH]c1=O` (configuration not stated), 94.4%.
As for `COc1cc2ncnc(Oc3ccc(NC(=O)Nc4ccc(C5(C#N)CCCC5)cc4)c4ccccc34)c2cc1OC`, the growth was 81%.

Another test relates to OVCAR-4 ovarian. The test is described as above. Conditions: 10 µM unless noted.
In the case of `Cc1ccc2c(C3C(C#N)=C(N)Oc4cc5ccccc5cc43)cc(=O)oc2c1` (configuration not stated), the growth is 67.6%.
On to `Oc1ccc(Cl)cc1Sc1cc(Cl)ccc1O`, for which the growth was 70.2%.
Take `CCc1cccc(-c2ccccc2)c1`: the growth is 101%.
Same read-out and setting: the result for `CCCCNc1cc(C(=O)O)cc(S(N)(=O)=O)c1Oc1ccccc1` reads 105%; that for `CC(C)Cn1cnc2c3ccccc3nc(NCn3nc(-c4cc(Cl)cc(Cl)c4Cl)oc3=S)c21`, 88.2%.
The same measure, in the same setting: in the case of `Clc1ccc2c(c1)nnn1c3ncccc3c(Br)c21` it was 77.1%; in that of `Cc1ccc(-c2nc3c(N=Nc4ccc(S(N)(=O)=O)cc4)c(N)nn3c(N)c2C#N)cc1`, 52.2%.
Consider `O=C(C[n+]1ccccc1Cl)c1ccc2c(c1)CCCC2`, for which the growth was 83.6%.
Same read-out and setting: the result for `COc1ccc(C2CC(c3cc(Cl)c(C)cc3OC)=NN2c2ccc(S(N)(=O)=O)cc2)cc1OC` (configuration not stated) reads 87.8%; that for `CCN(CC)c1ccc(C2CC(c3cc(OC)c(OC)c(OC)c3)=NN2)cc1` (configuration not stated), 37.2%; that for `COC(=O)CCCNS(=O)(=O)c1cc(C(=O)Nc2ccc(NC(=O)c3cc(S(=O)(=O)NCCCC(=O)OC)c(O)c(O)c3O)cc2)c(O)c(O)c1O`, 98.3%.
Still for that read-out and setting: the result for `CC(NCCC(c1ccccc1)c1ccccc1)c1ccccc1` (configuration not stated) reads 64.9%.
On the same count and under the same terms, in the case of `CC/C(=C(\CC)c1ccc(OCCN(CC)CC)cc1)c1ccc(OCCN(CC)CC)cc1` it was 38.1%; in that of `Cc1ccc(N(CC2=NCCN2)c2cccc(O)c2)cc1`, 103%; in that of `COc1ccc(C[C@H](N)C(=O)N[C@@H]2[C@@H](CO)OC(n3cnc4c(N(C)C)ncnc43)[C@@H]2O)cc1` (some centres not stated), -32.9% (active).
On to `CC1=C2C(=C[C@@](C)(CO)[C@@H]2OC(=O)N(C)CCN(C)C(=O)OC(C)(C)C)C(=O)[C@](C)(O)C12CC2`, for which the growth was 43.8%.
For `CC(=O)N1N=C(CCC(=O)c2nc3ccc([N+](=O)[O-])cc3[nH]2)OC1c1ccc(O)cc1` (configuration not stated), the growth was 109%.
`CC1CCc2cc(F)cc3c(=O)c(C(=O)O)cn1c23` (configuration not stated): the growth was 111%.
Same read-out and setting: in the case of `OCCOCC(F)(F)F` it was 100%.
As for `O=C(O)c1cn(C2CC2)c2cc(N3CCN(C(=O)CSc4nc(NS(=O)(=O)c5ccccc5)cc(=O)[nH]4)CC3)c(F)cc2c1=O`, the growth was 104%.
With `c1coc(CSc2ncnc3nc[nH]c23)c1`, the growth was 99%.
As for `CN(C)CC/C=C1\c2ccccc2Sc2ccc(Cl)cc21`, the growth is 69.9%.
Still for that read-out and setting: the result for `O=C(COc1ccc(Cl)cc1)N1CCN(Cc2ccc3c(c2)OCO3)CC1` reads 94.5%.
For `COc1cc(NS(=O)(=O)c2ccc(N)cc2)ncn1`, the growth is 114%.
Take `COC(OC)C1(c2ccccc2)NC(=O)NC1=O` (configuration not stated): the growth is 113%.
Regarding `CC(=O)Nc1ccc(OC(=O)c2ccccc2O)cc1`, the growth was 105%.
The same measure, in the same setting: in the case of `COc1cccc(C2CC(c3cc(OC)c(OC)c(OC)c3)=NN2)c1` (configuration not stated) it was 85.5%; in that of `COc1cc(C(=O)N2CCN(C(=O)c3cc(OC)c(OCc4ccccc4)cc3N)CC2)c(N)cc1OCc1ccccc1`, 103%; in that of `COc1cc2c(cc1OCCCCC(=O)Nc1ccc(-c3nc4ccccc4s3)cc1)N=C[C@@H]1CCCN1C2=O`, -11.9% (active).
Same read-out and setting: the result for `C=C1C(=O)O[C@H]2[C@H]1CC/C(COC(=O)c1cccc3ccccc13)=C\CC[C@@]1(C)O[C@@H]21` reads -38.9% (active); that for `COc1ccccc1S(=O)(=O)Nc1ccc2c3c(cc(-c4ccoc4)nc13)C(=O)N2C`, 55.1%.
`C=C1c2c(Cl)ccc(O)c2C(O)=C2C(=O)[C@]3(O)C(O)=C(C(N)=O)C(=O)[C@@H](N(C)C)[C@@H]3[C@@H](O)[C@H]12`: the growth was 23.7%.
Consider `CN1C(=O)C2(SCC(C(=O)NCC(=O)OC(C)(C)C)N2C(=O)C2CCCCC2)c2ccccc21` (configuration not stated), for which the growth was 100%.
On to `COc1ccc(/C=C/C(=O)c2ccc(-n3cc(CN4CCN(c5cc6c(cc5F)c(=O)c(C(=O)O)cn6C5CC5)CC4)nn3)cc2)cc1OC`, for which the growth was 73.7%.
Still for that read-out and setting: in the case of `O=C(Nc1ccc(Cl)c(Cl)c1)Nc1ccc(Cl)c([N+](=O)[O-])c1` it was 27.1%; in that of `Cc1cc[n+](CCCC[n+]2ccc(C)cc2)cc1`, 114%.
`Cc1cn(C2CC(F)C(CO)O2)c(=O)[nH]c1=O` (configuration not stated): the growth is 93.1%.
Take `COc1cc2ncnc(Oc3ccc(NC(=O)Nc4ccc(C5(C#N)CCCC5)cc4)c4ccccc34)c2cc1OC`: the growth was -1.26% (active).
For the compound `COC(=O)Nc1nc2ccc(Sc3ccccc3)cc2[nH]1`, the growth is 49.4%.
